# Y pestis TopoI – blocks Yersinia pestis topoisomerase I activity | Y. pestis Topo-I cleavage product accumulation, plate reader | activity, % at 10 µM | hit rate 0.064% among 360,000 | AID 504884; in the data active = activity above about 50%, passing the limit was not always enough
# PrPC surface inh – reduces human prion protein on the cell surface; P04156; cell surface PrPC, TR-FRET read-out; inhibition, % at 13.8 µM; hit rate 0.43% among 370,000; AID 720596; in the data active = inhibition above about 24%; also: 0% = median of the test wells and 100% = reference compound wells
# FBA Mtb inh – inhibits M. tuberculosis FBA enzyme. P9WQA3. purified M. tuberculosis FBA, fluorescence read-out. inhibition, % at 1 µM. hit rate 2.3% among 360,000. AID 588726;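 also: 0% = vehicle and 100% = reference inhibitor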
# Target sequence (P9WQA3 whole entry, looked up): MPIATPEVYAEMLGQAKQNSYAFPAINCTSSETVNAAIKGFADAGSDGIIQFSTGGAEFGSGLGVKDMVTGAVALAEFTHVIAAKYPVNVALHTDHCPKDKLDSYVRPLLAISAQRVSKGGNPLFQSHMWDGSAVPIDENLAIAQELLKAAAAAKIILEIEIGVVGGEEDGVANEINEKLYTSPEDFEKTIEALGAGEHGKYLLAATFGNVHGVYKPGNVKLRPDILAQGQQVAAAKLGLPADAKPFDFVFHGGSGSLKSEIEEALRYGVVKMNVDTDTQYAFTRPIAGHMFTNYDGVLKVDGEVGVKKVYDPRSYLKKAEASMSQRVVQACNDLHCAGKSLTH
# GDH-TPI counter-1 – GDH-TPI coupled enzyme inhibition counter-screen; GDH-TPI coupled enzyme counterscreen, NADH absorbance; hit rate 1.2% among 360,000; AID 588335; inhibition, % at 4.8 µM; in the data active = inhibition above about 30%;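 also: 0% = DMSO wells and 100% = wells lacking the enzyme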
# Mtb hypoxia rep – inhibitors of hypoxia-regulated fluorescent reporter in Mycobacterium tuberculosis; M. tuberculosis hypoxia-regulated fluorescent reporter, fluorescence; fluorescence inhibition, % (test concentration not listed); hit rate 0.1% among 300,000; AID 1159583; in the data active = fluorescence inhibition mostly above about 23%, no sharp cut-off; inactive = mostly below about 17%
# PrP 5UTR inh – suppresses PrP 5' UTR mRNA reporter expression. cell-based PrP 5' UTR mRNA reporter, plate reader. inhibition, % (concentration not given with the values). hit rate 0.35% among 340,000. AID 488862; in the data active = inhibition above about 52%; also: 0 = median of the neutral control wells
# Mtb FBA inh conf – Mtb FBA inhibition, confirmed | shares compounds with FBA Mtb inh | purified M. tuberculosis FBA, fluorescence read-out | inhibition, % at 1 µM | hit rate 78% among 5,600;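 also: 0% = vehicle wells and 100% = reference inhibitor wells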
# GDH-TPI counter-2 – GDH-TPI inhibition counter-screen for FBA inhibitors; hit rate 81% among 5,600; shares compounds with FBA Mtb inh; inhibition, % at 1 µM; GDH-TPI coupled enzyme counterscreen, fluorescence; AID 652141; in the data active = inhibition above about 10%
# GDH-TPI dose – counter-screen for M. tuberculosis FBA inhibitors: GDH-TPI dose response | GDH-TPI coupled enzyme assay, fluorescence, artifact counterscreen | shares compounds with FBA Mtb inh | hit rate 79% among 170 | AID 652145 | IC50, µM; call rule not given here
# Active calls of the source: *; . = no result shown; + = active, no number. In the library only some 3.8% were active in any assay of this set; here they are far more common. Rule as the data show it, unless noted: active = inhibition above about 27%; inactive = the rest.
SMILES,Y pestis TopoI,PrPC surface inh,FBA Mtb inh,GDH-TPI counter-1,Mtb hypoxia rep,PrP 5UTR inh,Mtb FBA inh conf,GDH-TPI counter-2,others
Cc1cc(C)c(C#N)c(N2CCCC(C(N)=O)C2)n1 (stereo unspecified),5,8,57*,-3,.,-7,+,+,
Nc1nc(NCCOCCO)nc(NCc2ccccc2)c1[N+](=O)[O-],0,-4,2,27,2,-19,.,.,
CN(N=Cc1ccncc1)c1cnn(-c2ccc(F)c(Cl)c2)c(=O)c1Cl,.,.,.,.,8,.,.,.,
Cc1[nH]n(-c2cccc(Cl)c2)c(=O)c1C=Nn1c(C)nc2ccccc2c1=O,.,.,.,.,-5,.,.,.,
CC1CN(C(C)CO)C(=O)c2cc(NS(=O)(=O)c3ccc(F)cc3)ccc2OC1CN(C)C(=O)Nc1ccc(C(F)(F)F)cc1 (stereo unspecified),.,.,.,.,1,.,.,.,
CCCC(=O)Nc1ccc(-c2nc3cc(C)c(C)cc3o2)cc1,-5,11,87*,24,16,-78,40*,40*,
NC(=O)C(=O)NN=Cc1c[nH]c2ccc(Br)cc12,.,.,.,.,6,.,.,.,
O=C(COc1ccc2c3c(c(=O)oc2c1)CCC3)NCc1ccncc1,3,3,20,9,4,-2,.,.,
CC(Oc1ccc2c3c(c(=O)oc2c1)CCCC3)C(=O)NCC1CCC(C(=O)O)CC1 (stereo unspecified),3,4,73*,10,13,-18,63*,57*,
O=C(Nc1ccc2c(c1)C(=O)NC2=O)c1ccccc1,-2,5,41*,-3,7,-15,198*,123*,
c1ccc(-c2nc(-c3cccs3)[nH]c2-c2ccccc2)cc1,4,-3,63*,18,-2,-7,+,178*,
CCn1cnc2c(oc3ccccc32)c1=O,3,3,44*,1,10,-24,177*,127*,
C/C(C=Nn1cnnc1)=C\c1ccco1,.,.,.,.,4,.,.,.,
CCOC(=O)C1C2COc3ccc(Br)cc3C2N2C(=O)N(c3cccc(Cl)c3)C(=O)[C@]12C (stereo partly specified),.,.,.,.,11,.,.,.,
CC(C)CCN(CCC(C)C)CC(O)Cn1c2ccccc2c(=O)c2ccccc21 (stereo unspecified),3,5,31*,-2,1,-6,45*,35*,
COC(=O)[C@@H]1[C@@H](C(=O)OC)C2(c3ccccc3-c3ccccc32)N(c2ccc(Cl)cc2)N1C#N,8,23,0,13,3,-1,.,.,
CC(C)(C)c1cc(NC(=O)COC(=O)c2nccnc2N)n(-c2ccccc2)n1,9,-1,87*,8,5,-18,47*,36*,
CCCOc1ccc2ccccc2c1C=Nn1cnnc1,.,.,.,.,2,.,.,.,
Cc1cc(C)nc(SCc2nc3ncccn3c2Br)n1,-1,-6,66*,10,.,3,31*,10,GDH-TPI dose=2.7*
Fc1ccc(C=Nn2c(-c3cccs3)n[nH]c2=S)cc1,.,.,.,.,3,.,.,.,
CCOC(=O)C/C(C)=N\Nc1nc(-c2ccccc2)cs1,6,1,69*,14,.,-4,54*,42*,
Oc1ccc2ccccc2c1CN1CCOCC1,4,-3,10,4,-2,-8,.,.,
COC(=O)CN(c1ccccc1F)S(=O)(=O)c1ccccc1,5,10,0,-11,18,-22,.,.,
COc1ccc2oc(C(=O)OCC(=O)NCC3CCCO3)c(C)c2c1 (stereo unspecified),14,-3,36*,9,3,-5,91*,81*,
CC1(C)SC(=S)N(N=Cc2cccnc2)C1N(O)C(=O)NC1CCCCC1 (stereo unspecified),.,.,.,.,13,.,.,.,
O=c1c2ccccc2nc(/C=C/c2ccccc2)n1-c1ccc(O)cc1,2,4,6,19,18,-20,.,.,
COC(=O)CC1c2ccccc2S(=O)(=O)N1c1cccc(OC)c1 (stereo unspecified),.,.,.,.,17,.,.,.,
CCC(C)NC(=O)c1c(N)n(CCCOC)c2nc3ccccc3nc12 (stereo unspecified),23,5,94*,4,2,-17,+,+,
